# High-throughput results as filed in PubChem.
# Shown are actives, neighbours in structure and some others; about 4.6% of the full set was active somewhere.
# VACV Venus inh: qHTS for Stage-Specific Inhibitors of Vaccinia Orthopoxvirus: Venus Reporter Primary qHTS | Vaccinia virus Venus reporter expression, fluorescence | 0.46% of 330,000 active | Potency, µM (highest dose often 36.5 µM), inactives show at the highest dose activity change, negative = inhibition, hits mostly inhibitors | AID 720580, 2013; calls by dose curve; tested in A549 cells; also: nearly all actives have a fitted effect of over 30% in size
# MARV entry inh: qHTS for inhibitors of binding or entry into cells for Marburg Virus | 1.8% of 300,000 active | Marburg virus pseudotyped entry inhibition, cell reporter | Potency, µM (doses to about 37.8 µM), without a hit: top-dose activity change, negative = inhibition, hits mostly inhibitors; calls by dose curve; tested in HEK293 cells
# VACV mCherry inh: qHTS for Stage-Specific Inhibitors of Vaccinia Orthopoxvirus: mCherry Reporter Primary qHTS. Potency, µM (titrated, usually from 36.5 µM), for the others: top-dose activity change, negative = inhibition, actives largely listed as inhibitors. 0.63% of 310,000 active. Vaccinia virus mCherry reporter infection, fluorescence; calls by dose curve; tested in A549 cells; also: nearly all actives have a fitted effect of over 35% in size
# HCV inhibitor: qHTS Assay for Inhibitors of Hepatitis C Virus (HCV); AID 651820, 2012; 3.4% of 340,000 active; Potency, µM (series often up to 41.8 µM), without a hit: at the top dose activity change, negative = inhibition, actives largely listed as inhibitors; Huh7.5.1 HCVcc-Cre infection, luciferase reporter, 44 h; active = well fitted inhibition curve with a large enough effect; inconclusive = small, poorly fitted or top-dose-only effect, or another doubt; inactive = no such curve, though single readings can be large or run the other way
#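 1,000 cells/well; 4 h culture; + compound; + HCVcc-Cre (~0.5 moi); 44 h; luciferase substrate, RT 15 min; read 15 sec.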
# Lassa entry inh: qHTS for Inhibitors of binding or entry into cells for Lassa Virus. Lassa virus pseudotype entry inhibition, cell reporter. Potency, µM (top dose mostly 37.9 µM), inactives show top-dose activity change, negative = inhibition, usual class: inhibitors. 1.2% of 300,000 active; calls by dose curve; tested in HEK293 cells; also: nearly all actives have a fitted effect of over 50% in size
# The depositor's hits bear a star; i = inactive; u = inconclusive; x = not tested or not shown; [ ] = remark or other dose. % is scaled to controls: 0 for no effect and ±100 for the full control effect; potency is read from the fitted curve at half-maximal effect.
SMILES,VACV Venus inh,MARV entry inh,VACV mCherry inh,HCV inhibitor,Lassa entry inh
CCOC(=O)N1C(=O)[C@@](c2ccc(Cl)cc2)(C(C)C)N1C(=O)OCC,12.6µM*,x,u,53.4%,x
CN(CCO)C(=O)c1cn(C2CCN(Cc3ccc4ccccc4c3)CC2)nn1,0.0%,x,-6.9%,x,x
CCNC(=O)NC(=O)COC(=O)c1ccccc1SCC(=O)NC(=O)NCC,-11.8%,14.1µM*,-14.9%,4.4%,u
CN(c1ccc(OCC(=O)NCCc2ccccc2)cc1)S(=O)(=O)c1ccc(Cl)cc1,u,-19.8%,-11.5%,u,u
O=c1c2sc3ccccc3c2n(Cc2ccccc2F)c(=O)n1Cc1ccccc1,-20.0%,u,-10.1%,x,1.7%[46.1 µM]
Cc1c(C(=O)NCC(C)(C)N2CCOCC2)cnn1-c1ncc2c(n1)-c1ccccc1CC2,-5.2%,x,0.0%,x,x
CCOC(=O)c1c(CN2CCOCC2)n(-c2ccccc2)c2cc(Br)c(OC)cc12,x,u,x,u,9.2µM*
Cc1cc(CN(C)C(=O)c2ccc(OC3CCN(CCc4ccccc4)CC3)cc2)on1,-18.0%,3.16µM*,i,-6.1%,24.3%[46.1 µM]
C/C(=N\NC(=O)c1ccc(Cl)c(Cl)c1)c1ccccn1,u,u,1.26µM*,0.562µM*,5.62µM*
COc1ccc(OC)c2c(/C=C/c3ccc(N(C)C)cc3)ccnc12,6.0%,x,-15.6%,x,x
Cc1ccc(C(=O)N(Cc2cc3cc4c(cc3nc2N2CCOCC2)CCC4)CC2CCCO2)s1 (configuration not stated),-3.8%,x,-6.1%,x,x
CC(C(=O)c1ccc(-c2ccccc2)cc1)[n+]1cccc(C(N)=O)c1 (configuration not stated),-7.4%,11.9%,-14.3%,9.5%,u
CC(=O)c1ccc(-c2ccc(C(=O)N(C)Cc3nc4ccccc4c(=O)[nH]3)o2)cc1,x,x,x,7.08µM*,x
Cc1ccccc1-c1nc(CN(C)C(C)c2ccon2)c(C)o1 (configuration not stated),-6.0%,-1.1%[46.1 µM],-2.1%,-23.6%,13.2%
CN(C)CCn1cnc2c(c1=N)C(c1ccccc1)c1ccc3ccccc3c1O2 (configuration not stated),x,x,x,12.6µM*,x
CC(C)C(=O)N1CCN(c2ccc(NC(=O)c3ccc4c(c3)OCCO4)cc2Cl)CC1,x,6.51µM*,x,12.6µM*,25.9µM*
COc1cc(/C=C/C(=O)c2cccc([N+](=O)[O-])c2)cc(OC)c1OC,-21.0%,u,i,11.2µM*,u
COc1ccccc1/C=C/CN1CCCC(CCC(=O)NCc2ccccc2F)C1 (configuration not stated),-12.9%,6.31µM*,-13.2%,-13.0%,u
CCCC(c1nnnn1C(C)(C)CC)N(Cc1ccco1)Cc1cc2ccc(OC)cc2[nH]c1=O (configuration not stated),u,12.6µM*,u,u,u
C=C(C)COc1ccc(-c2n[nH]c(C)c2-c2ccc(OC)c(OC)c2)c(O)c1,u,u,u,12.6µM*,0.631µM*
CN(c1ccc(OCC(=O)Nc2ccc3[nH]c(=O)[nH]c3c2)cc1)S(=O)(=O)c1ccc(Cl)cc1,x,u,x,-7.2%,23.1µM*
O=C(Nc1nonc1NC(=O)c1cccs1)c1cccs1,u,u,u,3.98µM*,8.91µM*
Cc1nc(N2CCN(c3ccccn3)CC2)c2c(C)c(C(=O)Nc3ccccc3F)sc2n1,-7.4%,u,-9.3%,u,u
COc1ccc(OCc2cc(/C=N\NC(=O)c3ccccc3)ccc2OC)cc1,-12.1%,u,-5.5%,u,u
CN(C1CCCCC1)S(=O)(=O)c1ccc2c(c1)c(=O)c(C(=O)N1CCN(c3ccccc3)CC1)cn2C,5.1%,u,-10.4%,x,8.1%[46.1 µM]
SMILES,VACV Venus inh,MARV entry inh,VACV mCherry inh,HCV inhibitor,Lassa entry inh
O=P(Oc1ccccc1)(Oc1ccccc1)N1CCN(c2ccc(F)cc2)CC1,-16.7%,10µM*,-21.9%,-25.2%,u
S=C(NCc1ccccc1)Nc1cccc(Cl)c1,-13.5%,-34.8%,-6.6%,-1.7%,-0.8%
Cc1cccc(NC(=O)Nc2nnc(N(C)Cc3ccccc3)s2)c1,-20.3%,19.0%[46.1 µM],-10.5%,x,3.4%[46.1 µM]
CCOC(=O)[C@H](c1ccccc1)N1CCN(c2ccc(OC)cc2)CC1,x,1.0%,x,x,x
O=C(CSc1nccn1-c1cccc(Cl)c1)Nc1cccc(C(F)(F)F)c1,-3.7%,x,i,x,-6.8%[46.1 µM]
COc1ccc(Cc2nnc(SCC(=O)c3ccc(OC)cc3)o2)cc1,u,-29.6%,-29.7%,u,u
Cc1cccc(CN2CCC(CNC(=O)Cn3ncc4c([nH]c5ccc(C)cc54)c3=O)CC2)c1,-10.7%,x,-10.0%,x,-4.1%[46.1 µM]
CC1CCN(CCOCCOc2ccccc2-c2ccccc2)CC1,-14.2%,u,-9.8%,u,u
Cc1cc[n+](C2CCCCC2)c2ccccc12,-9.4%,x,-7.9%,x,x
COC1=CC(=O)C(OC)=C(OC)C1=O,-29.3%,u,u,u,15.8µM*
C=C1C(=O)OC2C1CCC(C)C1(O)C=CC(=O)C21C (configuration not stated),-26.0%,x,u,8.91µM*,x
COc1cccc(CN(C)C(=O)c2ccc(OCC(=O)Nc3cccc(C(F)(F)F)c3)c(OC)c2)c1,u,u,u,u,8.91µM*
Cc1cc(N2CCCCC2)nc2ccc(NC(=O)c3ccc(Br)o3)cc12,-27.7%,u,u,3.98µM*,u
Cc1cc(N2CCN(C)CC2)nc2ccc(NC(=O)c3ccc(Br)o3)cc12,x,-31.7%,x,u,10.6%
Cc1oc(-c2ccc(Cl)cc2)nc1CN1CCC(C(=O)NCc2cccnc2)CC1,x,-28.7%,x,14.1µM*,0.5%
Cc1ccc(Cl)cc1NC(=O)N1CCc2cc(S(=O)(=O)N3CCC(C)CC3)ccc21,-20.3%,22.2%[46.1 µM],-18.6%,x,6.0%[46.1 µM]
CCOC(=O)c1c(/N=C/N(C)C)sc(/C=N/Nc2ccccc2)c1-c1ccccc1,x,18.3µM*,x,u,-4.1%
NC(Cc1ccc(N(CCCl)CCCl)cc1)C(=O)O (configuration not stated),-10.9%,5.8µM*,i,x,2.91µM*
COc1ccc(NC(=O)CCCSc2nc(-c3ccco3)cc(C(F)(F)F)n2)cc1OC,-24.3%,u,-27.2%,15.8µM*,-7.6%[46.1 µM]
Cc1nc(N2CCC(C)CC2)c2c(C)c(C(=O)Nc3ccc(C(F)(F)F)cc3)sc2n1,-8.5%,u,i,11.2µM*,u
Cc1ccc(C(=O)O/N=C(\N)c2ccccn2)cc1C,-6.0%,0.708µM*,0.8%,22.6%,u
O=C(CC1CCCC1)Nc1ccc(Cl)c(S(=O)(=O)N2CCOCC2)c1,-26.2%,u,u,11.2µM*,2.82µM*
Cc1nc([N+](=O)[O-])c(Br)n1CC(=O)c1ccc(Cl)cc1,u,u,x,10µM*,u
COc1cc(/C=C/c2ccc3cccc(O)c3n2)ccc1O,u,x,u,11.2µM*,x
CC(C)c1nc(SCC(=O)N2CCCc3ccccc32)c2c(=O)n(C)c(=O)n(C)c2n1,u,-5.3%,u,10µM*,x
COc1cccc(OC)c1OCCNC(C)(C)C,-3.5%,-5.7%,x,4.2%,0.7%
